From PubChem BioAssay (Tox21)
Records with an inconclusive call do not appear. Calls of active or inactive are those of the source. Calls follow the shape of the dose curve; as a rule, active = well fitted curve in the direction sought with a large enough effect in the repeat runs; inconclusive = weak or mixed curves; inactive = no such curve, though single readings can be large; an effect the other way counts as inactive or inconclusive.

How the values were obtained:
[1] = qHTS assay to identify small molecule agonists of the RXR signaling pathway - cell viability counter screen (AID 1159529);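 also: HEK 293T cells carrying an RXR-alpha UAS beta-lactamase reporter; series mostly up to about 77 µM; nearly all actives have a fitted effect of over 50% in size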
In short: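 Counter screen: CellTiter-Glo luminescence. Cells: RXR-alpha-UAS-bla HEK 293T. Medium: 2% charcoal-stripped FBS. Treatment: 16 h, 37 C. Reagent incubation: 30 min, RT.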

[2] = qHTS assay to identify small molecule antagonists of the retinoid acid receptor (RAR) signaling pathway - cell viability counter screen (AID 1159551); also: nearly all actives have a fitted effect of over 35% in size
In short: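 Seed C3RL4 cells; next day add compound, then retinol to 1 uM final; incubate 6 h at 37 C; add CellTiter-Glo; read luminescence after 30 min at RT.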

[3] = qHTS assay to identify small molecule antagonists of the retinoic acid receptor (RAR) signaling pathway (AID 1159552; also: nearly all actives have a fitted effect of over 50% in size)
In short: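 Antagonism of retinol-induced RARE reporter activity was measured in C3RL4 cells. Exposure to compounds and 1 uM final retinol lasted 6 hr at 37 C, with luminescence as endpoint.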

[4] = qHTS assay to identify small molecule antagonists of the estrogen related receptor (ERR) signaling pathway from Tox21 library - cell viability counter screen (AID 1224834); also: nearly all actives have a fitted effect of over 30% in size
In short: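 CellTiter-Fluor fluorescence measured; ERR cells; 17.5 h compound incubation at 37 C; 30 min reagent step.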

[5] = target: Luciferin 4-monooxygenase (Photinus pyralis) (UniProt P08659); assay: qHTS assay to identify small molecule inhibitors of firefly luciferase (AID 1224835); also: series mostly up to about 120 µM; nearly all actives have a fitted effect of over 25% in size
In short: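 Biochemical qHTS: compounds run as interplate titrations against purified firefly enzyme, with D-luciferin and ATP each at its KM concentration. Light output recorded by CCD imaging.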

[6] = qHTS assay to identify small molecule agonists of the constitutive androstane receptor (CAR) signaling pathway - cell viability counter screen (AID 1224836); also: series mostly up to about 92 µM; nearly all actives have a fitted effect of over 45% in size
In short: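 Double-stable HepG2 hepatoma cells (hCAR plus CYP2B6-2.2kb) are treated for 23 h at 37 C with test compounds in 15-point concentration series. PK11195 at 0.75 uM final is co-added. Cell viability is quantified by CellTiter-Fluor.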

[7] = qHTS assay to identify small molecule antagonists of the constitutive androstane receptor (CAR) signaling pathway - cell viability counter screen (AID 1224837); also: series mostly up to about 92 µM; nearly all actives have a fitted effect of over 45% in size
In short: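 Using CellTiter-Fluor, viability is scored in HepG2 cells stably carrying hCAR and a 2.2kb CYP2B6 reporter after 23 hr compound exposure across 15 concentrations, with CITCO present at 50 nM.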

[8] = target: Nuclear receptor subfamily 1 group I member 3 (Homo sapiens) (UniProt Q14994); assay: qHTS assay to identify small molecule antagonists of the constitutive androstane receptor (CAR) signaling pathway (AID 1224838);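 also: HepG2 cells stably expressing hCAR with CYP2B6 luciferase reporter stimulated by CITCO; nearly all actives have a fitted effect of over 40% in size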
In short: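 Reporter luminescence was quantified after 24 h exposure of hCAR/CYP2B6-2.2kb double-stable HepG2 cells to compounds at 15 concentrations in the presence of 50 nM CITCO final.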

[9] = target: Nuclear receptor subfamily 1 group I member 3 (Homo sapiens) (UniProt Q14994); assay: qHTS assay to identify small molecule agonists of the constitutive androstane receptor (CAR) signaling pathway (AID 1224839);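 also: HepG2 cells stably carrying human CAR and a CYP2B6 luciferase reporter; series mostly up to about 92 µM; nearly all actives have a fitted effect of over 15% in size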
In short: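 Readout: firefly luciferase luminescence via ONE-Glo. System: HepG2 double-stable for hCAR and CYP2B6-2.2kb. Conditions: 15-point compound titration, PK11195 at 0.75 uM final, 24 h incubation.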

[10] = qHTS assay to identify small molecule agonists of the retinoic acid receptor (RAR) signaling pathway (AID 1159553)
In short: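 Activation of retinol signaling was monitored via a RARE luciferase reporter in C3RL4 cells. After 6 hr compound treatment at 37 C, detection reagent was added for 30 min at room temperature before luminescence reading.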
% is scaled to controls: 0 for no effect and ±100 for the full control effect.

Sequence of Luciferin 4-monooxygenase (Photinus pyralis) (P08659 whole entry, looked up): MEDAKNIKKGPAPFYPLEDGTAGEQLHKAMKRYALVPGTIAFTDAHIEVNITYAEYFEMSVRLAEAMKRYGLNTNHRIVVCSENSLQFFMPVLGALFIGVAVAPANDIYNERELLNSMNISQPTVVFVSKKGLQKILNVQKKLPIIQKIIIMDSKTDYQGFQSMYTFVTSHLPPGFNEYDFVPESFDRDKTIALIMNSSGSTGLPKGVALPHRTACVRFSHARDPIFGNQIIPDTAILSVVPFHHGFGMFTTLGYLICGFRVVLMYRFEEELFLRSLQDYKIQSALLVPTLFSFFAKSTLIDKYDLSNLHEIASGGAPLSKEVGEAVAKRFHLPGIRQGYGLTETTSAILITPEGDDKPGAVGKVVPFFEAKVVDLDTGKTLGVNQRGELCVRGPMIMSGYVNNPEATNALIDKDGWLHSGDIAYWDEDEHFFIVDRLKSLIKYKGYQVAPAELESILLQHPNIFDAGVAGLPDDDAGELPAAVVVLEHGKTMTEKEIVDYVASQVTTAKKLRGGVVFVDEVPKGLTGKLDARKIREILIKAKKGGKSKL
Sequence of Nuclear receptor subfamily 1 group I member 3 (Homo sapiens) (Q14994 whole entry, looked up): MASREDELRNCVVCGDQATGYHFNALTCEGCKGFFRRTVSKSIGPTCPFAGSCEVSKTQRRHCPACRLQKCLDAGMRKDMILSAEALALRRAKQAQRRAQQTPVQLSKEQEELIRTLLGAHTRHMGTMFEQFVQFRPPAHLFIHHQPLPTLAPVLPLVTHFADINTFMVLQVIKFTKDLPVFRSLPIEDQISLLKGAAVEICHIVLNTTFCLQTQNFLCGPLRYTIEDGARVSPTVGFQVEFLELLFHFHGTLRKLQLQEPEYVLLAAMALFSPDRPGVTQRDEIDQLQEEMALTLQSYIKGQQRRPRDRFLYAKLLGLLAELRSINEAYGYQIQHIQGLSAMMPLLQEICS

CCOC(=O)COc1ccc2c(C)c(CCN(CC)CC)c(=O)oc2c1Cl
inactive: Potency [1] | outcome [2] | outcome [3] | outcome [4] | Potency [5] | outcome [6] | outcome [7] | outcome [8] | Potency [9]

NCC1CCC(C(=O)Oc2ccc(CCC(=O)O)cc2)CC1 (centres undefined)
inactive: Potency [1] | outcome [2] | outcome [3] | Potency [10] | outcome [4] | Potency [5] | outcome [7] | outcome [8] | Potency [9]

Nc1cc(S(=O)(=O)O)ccc1O
inactive: Potency [1] | outcome [2] | outcome [3] | Potency [10] | Potency [5] | outcome [6] | outcome [7] | outcome [8] | Potency [9]

COC(=O)N/N=C/c1c[n+]([O-])c2ccccc2[n+]1[O-]
inactive: Potency [1] | outcome [2] | outcome [3] | Potency [10] | Potency [5] | outcome [6] | outcome [7] | outcome [8] | Potency [9]

CC(C)(C)C(=O)NCCCC(=O)O
inactive: Potency [1] | outcome [2] | outcome [3] | Potency [10] | outcome [4] | Potency [5] | outcome [7] | outcome [8] | Potency [9]

O=C(CCBr)N1CCN(C(=O)CCBr)CC1
inactive: Potency [1] | outcome [2] | outcome [3] | Potency [10] | Potency [5] | outcome [6] | outcome [7]

CC(=O)/C=C/C=C1/C2CCC(C2)C1(C)C (centres undefined)
inactive: Potency [1] | outcome [2] | outcome [3] | Potency [10] | Potency [5] | outcome [6] | outcome [7]

CCN(CC)CC(=O)Oc1ccc(NC(C)=O)cc1
inactive: Potency [1] | outcome [2] | outcome [3] | Potency [10] | Potency [5] | outcome [6] | outcome [7] | Potency [9]

C=COCCCCO
inactive: Potency [1] | outcome [2] | outcome [3] | Potency [10] | outcome [4] | Potency [5] | outcome [7]

CCCCCCC(O)CO (centres undefined)
inactive: Potency [1] | outcome [2] | outcome [3] | Potency [10] | outcome [4] | Potency [5] | outcome [7] | outcome [8] | Potency [9]

CC(C)c1cc(C(C)C)cc(C(C)C)c1
inactive: Potency [1] | outcome [2] | outcome [3] | Potency [10] | Potency [5] | outcome [7]

CC(=O)OC1CCC(C(C)(C)C)CC1 (centres undefined)
inactive: Potency [1] | outcome [2] | outcome [3] | Potency [10] | outcome [4] | Potency [5] | outcome [7] | outcome [8] | Potency [9]

O=C(O)CCCCCCCCCC(=O)O
inactive: Potency [1] | outcome [2] | outcome [3] | Potency [10] | Potency [5] | outcome [7]

COc1ccc(Cl)cc1C
inactive: Potency [1] | outcome [2] | outcome [3] | Potency [10] | Potency [5] | outcome [6] | outcome [7]

OCCC(F)(F)C(F)(F)C(F)(F)C(F)(F)C(F)(F)C(F)(F)F
inactive: Potency [1] | outcome [2] | outcome [3] | outcome [4] | Potency [5] | outcome [6] | outcome [7] | outcome [8] | Potency [9]

COc1cc(OC)cc(OC)c1
inactive: Potency [1] | outcome [2] | outcome [3] | Potency [10] | outcome [4] | Potency [5] | outcome [7] | outcome [8] | Potency [9]

C[C@@H](CN1CC(=O)NC(=O)C1)N1CC(=O)NC(=O)C1
inactive: Potency [1] | outcome [2] | outcome [3] | Potency [10] | Potency [5] | outcome [6] | outcome [7] | outcome [8] | Potency [9]

CCCCN(CCCC)CCCCCCN(CCCC)CCCC
inactive: Potency [1] | outcome [2] | outcome [3] | Potency [10] | Potency [5] | outcome [7] | outcome [8] | Potency [9]

C=CCCCCCCCCCCCCCC
inactive: activity change, negative = cytotoxicity [1] -3.45% [at 15.8 µM] | activity change, negative = cytotoxicity [2] 0.725% [at 19 µM] | activity, negative = inhibition [3] -7.34% [at 19 µM] | Potency [10] | viability change, negative = cytotoxic [4] 3.18% [at 19 µM] | activity change, negative = inhibition [5] 0.285% [at 23.6 µM] | activity change, negative = cytotoxicity [7] -0.461% [at 19 µM] | activity, negative = inhibition [8] 6.03% [at 19 µM] | activation [9] -0.195% [at 19 µM]

O=Cc1ccccc1S(=O)(=O)O
inactive: Potency [1] | outcome [2] | outcome [3] | Potency [10] | outcome [4] | Potency [5] | outcome [6] | outcome [7] | Potency [9]

O=C(O)P(=O)(O)O
inactive: Potency [1] | outcome [2] | outcome [3] | Potency [10] | Potency [5] | outcome [7] | outcome [8] | Potency [9]

O=C1Nc2ccccc2C1=O
inactive: Potency [1] | outcome [2] | outcome [3] | Potency [10] | outcome [4] | Potency [5] | outcome [7] | outcome [8]

CC(C)(C)C(=O)CCc1ccc(Cl)cc1
inactive: Potency [1] | outcome [2] | outcome [3] | Potency [10] | outcome [4] | Potency [5] | outcome [7] | outcome [8] | Potency [9]

CCCCCC(CC)OC(=O)CCCOc1ccc(Cl)cc1Cl (centres undefined)
inactive: Potency [1] | outcome [2] | outcome [3] | outcome [4] | Potency [5] | outcome [6] | outcome [7]

COCCCOc1cc(C[C@@H](C[C@H](N)[C@@H](O)C[C@H](C(=O)NCC(C)(C)C(N)=O)C(C)C)C(C)C)ccc1OC
inactive: Potency [1] | outcome [2] | outcome [3] | Potency [10] | outcome [4] | Potency [5] | outcome [7]

CC(=O)OCC(=O)[C@@]1(O)CC[C@H]2[C@@H]3CCC4=CC(=O)C=C[C@]4(C)[C@H]3[C@@H](O)C[C@@]21C
inactive: Potency [1] | outcome [2] | outcome [3] | Potency [10] | outcome [4] | Potency [5] | outcome [7]

CCC(C)c1nccnc1OC (centres undefined)
inactive: Potency [1] | outcome [2] | outcome [3] | Potency [10] | outcome [4] | Potency [5] | outcome [6] | outcome [7] | Potency [9]

CC(C)(C)OC=O
inactive: Potency [1] | outcome [2] | outcome [3] | outcome [4] | Potency [5] | outcome [6] | outcome [7]

C=CCOC(=O)CCCCCCCC
inactive: Potency [1] | outcome [2] | outcome [3] | Potency [10] | outcome [4] | Potency [5] | outcome [7] | outcome [8] | Potency [9]

c1cc2ccc3ccc4ccc5cccc6c(c1)c2c3c4c56
inactive: activity change, negative = cytotoxicity [1] 0.199% [at 2.72 µM] | activity change, negative = cytotoxicity [2] 4.71% [at 3.27 µM] | activity, negative = inhibition [3] -1.28% [at 3.27 µM] | activation [10] -0.114% [at 3.75 µM] | activity change, negative = inhibition [5] 1.19% [at 4.07 µM] | viability change, negative = cytotoxic [6] 2.84% [at 3.27 µM] | activity change, negative = cytotoxicity [7] 2.07% [at 3.26 µM] | activity, negative = inhibition [8] 27.3% [at 3.26 µM] | activation [9] 5.04% [at 3.27 µM]
